Several values for one entry are separate records, joined by “and”; a condition that tells them apart may be missing. Equal entries are not always repeated. The campaign covered roughly 38,000 compounds. About 1,200 (3.2%) showed an effect of 50% or more. The median lay at about -58%. Many of the other results were omitted from the sample, so strong results are more common in it than they were.
Test system: Plasmodium falciparum
Test: Calibr Malaria Delayed Death Assay SOP
Type: functional, organism-based
Parameters: scale not given: in the data most compounds retested in dose-response had high values
Conditions: concentration 4.99e-06 (unit not given; other assays of the set use mol/L)

| SMILES | Percent Effect [%] | Percent Effect (4.99 µM) |
| --- | --- | --- |
| CCN1C(=O)C(C#N)=C(C)/C(=C/C2=Cc3ccccc3OC2)C1=O | -95.4 | – |
| COc1ccsc1C(=O)NCCN1CCOCC1 | -115.8 | – |
| CC(CO)(NC(=O)NCCc1ccc(Br)s1)C1CC1 (centres undefined) | -76.18 | – |
| c1cncc(N2CCOC3(CCCN(c4nncs4)C3)C2)c1 (centres undefined) | -13.46 | – |
| CC(=O)N(C)C(c1cccc(F)c1)c1ccccn1 (centres undefined) | -75.26 | – |
| c1ccc2c(c1)COC1(CCCC1)N2 | -67.59 | – |
| CCC(O)(CNCc1ccncc1)c1ccc(Br)cc1 (centres undefined) | 3.807 | – |
| Cn1ccnc1CN1CCCN(C(=O)c2ccc3cc[nH]c3c2)CC1 | -18.34 | – |
| Cc1ccc(CN2CC[C@@H]3[C@@H](CO[C@H]3CN3CCN(C)CC3)C2)cc1.O=C(O)C(F)(F)F.O=C(O)C(F)(F)F.O=C(O)C(F)(F)F | -1.718 | – |
| N#Cc1ccc(CNC(=O)NC2CCN(c3ncccn3)CC2)cc1 | -82.81 | – |
| Cc1noc(C(C)C)c1C(=O)NCC(c1ccsc1)N(C)C (centres undefined) | 17.17 | – |
| CNC(=O)C(C)S(=O)(=O)Cc1csc(-c2cccs2)n1 (centres undefined) | -44.96 | – |
| Cc1nc(CNC2CCCN(c3cccnn3)C2)no1 (centres undefined) | -95.1 | – |
| CC(=O)N1CC[C@H]2[C@H](C[C@@H](Cn3cncn3)N2c2nccs2)C1.O=C(O)C(F)(F)F | -37.22 | – |
| Cc1cc(S(=O)(=O)N2CCC(S(C)(=O)=O)C2)ccc1F (centres undefined) | -26.98 | – |
| C[C@H]1C[C@@H]2CCN(C(=O)c3cnccn3)C[C@H]2O1 | -123.8 | – |
| CCOCC1CN(C(=O)c2cccn2C)Cc2cnn(CC3CC3)c21.O=C(O)C(F)(F)F (centres undefined) | 56.84 | – |
| Cc1ccccc1CC(=O)N1C[C@@H]2COC[C@]2(CN(C)C)C1.O=C(O)C(F)(F)F | -70.43 | – |
| CC(C)c1nn(C)c(N(C)C)c1CNC1CCc2cc(F)ccc21.Cl (centres undefined) | -3.129 | – |
| CCNC(=O)[C@@H]1C[C@H](N)CN1c1cc(CC)nc(N(C)C)n1 | -75.2 | – |
| O=C(O)C(F)(F)F.O=C(O)C(F)(F)F.c1coc(CN2C[C@@H]3OCCN(CC4CCCO4)[C@@H]3C2)c1 (some centres undefined) | -57.01 | – |
| Cc1cc(C(=O)N2CCCC2c2nnc3n2CCCCC3)on1 (centres undefined) | -57.59 | – |

| SMILES | Percent Effect [%] | Percent Effect (4.99 µM) |
| --- | --- | --- |
| Cc1cccc2c(CCNC(=O)[C@H](N)c3ccccc3)c[nH]c12 | 61.63 | – |
| CCc1cnc(N)nc1NCCC(=O)NC1CCCCC1 | -82.55 | – |
| COc1ccc(CN2C[C@@H](O)[C@](O)(CNC(=O)c3ccccn3)C2)cc1 | -63.46 | – |
| O=C(O)c1cccc(N2CCC(Oc3cccc(F)c3)CC2)n1 | -36.51 | – |
| CCCNC(=O)c1c(-n2cnnn2)sc2c1CCC2 | -55.33 | – |
| CC(=O)Nc1ccc(CNCC(O)c2ccccc2)cc1 (centres undefined) | 6.789 | – |
| COCC1CC2(CCN(Cc3ccc(C)o3)CC2)CN1C(C)C.O=C(O)C(F)(F)F.O=C(O)C(F)(F)F (centres undefined) | 34.42 | – |
| COCCN(C)c1nc(-c2ccncc2)nc2c1CCN(C(C)=O)C2 | -64.34 | – |
| O=C(O)C(F)(F)F.O=S(=O)(C1CC1)N1CCO[C@H]2[C@H](Oc3cccnc3)CC[C@@H]21 | -58.06 | – |
| c1cc(-c2cnccn2)cc(-c2ccn(CCN3CCCC3)n2)c1 | 67.88 | – |
| Cc1ccc(-c2cn[nH]c2C2CCCN(c3ncccn3)C2)cc1 (centres undefined) | -2.919 | – |
| CN1CCN(Cc2ccccc2CNC(=O)c2cc(Cl)ccc2F)CC1 | 65.2 | – |
| CC(O)CN1CCC(CNCc2cccc(OC(C)C)c2)CC1 (centres undefined) | 61.47 | – |
| Cc1cc(C)nc(NC2CCc3nc(C)nn3C2)n1 (centres undefined) | -11.11 | – |
| CC(C)S(=O)(=O)CCN1CCc2c(ncn2C2CC2)C1 | -95.89 | – |
| COc1c(C)cnc(CN2CCn3c(nnc3C3CC3)C2)c1C | -38.06 | – |
| COc1c(CNCC(c2cccc(F)c2)N(C)C)c(C(C)C)nn1C (centres undefined) | 19.73 | – |
| O=C(c1cnccn1)N1CCC2(CCCN(Cc3ccoc3)C2)C1 (centres undefined) | -97.37 | – |
| CO[C@@H]1CC[C@H]2[C@H]1OCCN2Cc1ccccn1.O=C(O)C(F)(F)F.O=C(O)C(F)(F)F | -69.16 | – |
| CNCC(=O)NC1CC(C)(C)Cc2nc(C(C)(C)C)ncc21 (centres undefined) | 3.513 | – |
| C[C@@H]1CN(S(=O)(=O)c2ccc(F)cc2Cl)C[C@]1(C)O | -40.08 | – |
| CN(Cc1cccnc1)Cc1cn2c(n1)CN(C1CCOC1)CC2.O=C(O)C(F)(F)F.O=C(O)C(F)(F)F.O=C(O)C(F)(F)F (centres undefined) | -34.3 | – |

| SMILES | Percent Effect [%] | Percent Effect (4.99 µM) |
| --- | --- | --- |
| CC(=O)N1CC[C@H]2[C@H](C[C@@H](CN3CCCC3)N2c2nccs2)C1.O=C(O)C(F)(F)F.O=C(O)C(F)(F)F | -53.97 | – |
| CC(C)Nc1nc(N2CCCC2)nc2c1CN(S(C)(=O)=O)CC2 | 50.55 | – |
| CC(C)c1cc(NC(=O)c2ccc([S+]([O-])C(C)C)cc2)[nH]n1 (centres undefined) | -180.3 | – |
| CCOc1ccc(CNCCCn2ccnc2)cc1Br | 79.67 | – |
| CN(C)C(=O)c1cnc2n1CCN(Cc1cccc(C#N)c1)C2.O=C(O)C(F)(F)F | -58.91 | – |
| CC(=O)N1CCN(c2cc(N3CCOCC3)cnn2)CC1 | -46.73 | – |
| CC(C(=O)Nc1cccc(Cl)c1SC(F)F)S(C)(=O)=O (centres undefined) | -87.5 | – |
| CCOc1nn(CC)cc1-c1nnc(SCc2cccnc2)n1C | -73.46 | – |
| CCc1ccc(OCC(O)CN2CCN(CCO)CC2)cc1.Cl.Cl (centres undefined) | -114.3 | – |
| FC(F)(F)CCc1ccnc(N[C@H]2CC[C@H](n3cnnc3)CC2)n1 | -55.01 | – |
| CC(Cn1cccn1)NCCCc1nc(-c2cccs2)no1 (centres undefined) | 66.81 | – |
| O=C(NCCNc1cncc(Br)c1)c1ccc(O)cc1 | 50.22 | – |
| CC(c1ccncc1)N(C)S(C)(=O)=O (centres undefined) | -81.75 | – |
| CN(C)C(=O)Cc1nc(CN2CCCCC2Cn2cccn2)cs1 (centres undefined) | -103.2 | – |
| CC(NCc1ccc(OCC(N)=O)cc1)c1ccc2c(c1)CCCC2 (centres undefined) | 72.97 | – |
| COc1ccc(OCC2CCCN(c3nc(CO)cs3)C2)cc1 (centres undefined) | -52 | – |
| CCCS(=O)(=O)N1C[C@H]2C[C@H](C(=O)Nc3cccnc3)[C@@H](C1)O2 | -54.27 | – |
| COc1ccc(NC(=O)C(c2cccc(F)c2)N2CCOCC2)cc1 (centres undefined) | -6.296 | – |
| Cc1nc(CN2CCCC(NCc3cccc4ccccc34)C2)no1 (centres undefined) | 57.02 | – |
| Cc1ccccc1N1CCN(C(=O)CC(C)C)CC1 | -106.5 | – |
| Cc1ocnc1C(=O)N1CC[C@@H](O)[C@@H](O)[C@H](N2CCC(F)(F)CC2)C1 | -140.1 | – |
| O=C1NCCCC12CCN(Cc1ccc(SC3CCCCC3)o1)C2 (centres undefined) | 54.2 | – |

| SMILES | Percent Effect [%] | Percent Effect (4.99 µM) |
| --- | --- | --- |
| COCCN1CCC2(CC1)COc1ccccc1S(=O)(=O)N(C)C2 | -7.731 | – |
| Cc1nc(CN2CCC3(CCCN(Cc4ccncc4)C3)C2=O)cs1.O=C(O)C(F)(F)F.O=C(O)C(F)(F)F.O=C(O)C(F)(F)F (centres undefined) | -86.96 | – |
| CCS(=O)(=O)N1Cc2ncn(CC3CC3)c2C(COCC2CC2)C1.O=C(O)C(F)(F)F (centres undefined) | -83.39 | – |
| CC(C)(C)c1nc(CN(Cc2ccccc2Cl)C2CCCC2)no1 | -109.5 | – |
| O=C(CC1NC(N2CCc3ccccc32)=NC1=O)Nc1ccc(Cl)cc1 (centres undefined) | -176.9 | – |
| COCCN(C/C=C/c1ccccc1)Cc1ccccn1 | 20.8 | – |
| Cc1ccc(N2CCC3(CCN(C(=O)c4ccsc4)CC3)C2)nn1 | -9.92 | – |
| CC(C)c1n[nH]c(C2CN(C(=O)c3cc(C(N)=O)cs3)CCO2)n1 (centres undefined) | -7.804 | – |
| CCc1noc(C)c1C(=O)N1CCC2(CCCN(CC(C)(C)C)C2=O)C1 (centres undefined) | – | -34.55% and -37.04% |
| COCCN(C)C[C@@H]1CN(C(=O)c2cccc(Cl)c2)C[C@@H]1CO | -171.8 | – |
| Cn1cc(C2CCCN2C(=O)CCCOc2ccc(F)cc2)cn1 (centres undefined) | -105.8 | – |
| CCN1Cc2nc(OC)c(CNC(=O)C3CCCN(C)C3)cc2C1=O (centres undefined) | -47.23 | – |
| COc1ccc(-c2nc(CNC3CCc4nc(C)nn4C3)no2)cc1 (centres undefined) | -54.43 | – |
| Cc1cc(CN2CCC3(CC2)CC(Nc2ncccn2)CO3)nn1C.O=C(O)C(F)(F)F (centres undefined) | -11.8 | – |
| COc1cc(C2CC(=O)Nc3c2nc2n3CCCC2)ccc1O (centres undefined) | -30.17 | – |
| Cc1c(CN2CC[C@@H](N3CCC(O)CC3)[C@H](O)C2)[nH]c2ccc(Cl)cc12 | 53.46 | – |
| O=c1c2ccccc2nc2n1C(CSc1ccc(Cl)cc1Cl)CN2 (centres undefined) | -150.5 | – |
| Cc1cnc(N2CCC3(CC2)CC3CN(C)Cc2cccnc2)nc1.O=C(O)C(F)(F)F.O=C(O)C(F)(F)F (centres undefined) | -34.71 | – |
| Cc1ccc(CC(=O)NCC(Cc2ccc(F)cc2)C(N)=O)cn1 (centres undefined) | -64.69 | – |
| O=C(c1cnccn1)N1CCCC(c2cccc(-n3ccnc3)n2)C1 (centres undefined) | -38.64 | – |
| Cc1cccc(CN2CC3(CCN(S(=O)(=O)C4CC4)CC3)OCC2=O)n1.O=C(O)C(F)(F)F | -75.59 | – |
| Cc1ccnc(CC(C)N(C)c2cc(C3CCNCC3)nc(C)n2)c1 (centres undefined) | -104.4 | – |

| SMILES | Percent Effect [%] | Percent Effect (4.99 µM) |
| --- | --- | --- |
| Cc1cc(NC(=O)NC(C)CN2CCN(c3ccccc3)CC2)on1 (centres undefined) | 58.09 | – |
| Cc1ccc(-c2nc(CNC(C)CCO)[nH]c2-c2ccccn2)cc1 (centres undefined) | 85.22 | – |
| CCN1CC2(CCC1=O)CCN(Cc1cscn1)CC2 | -71.85 | – |
| CN(Cc1cc2cc(F)ccc2[nH]1)c1cc(C2CCCNC2)ncn1 (centres undefined) | 83.71 | – |
| O=C(NCC1CC1)C1CCC2(CCN(C(=O)c3ccccn3)CC2)O1.O=C(O)C(F)(F)F (centres undefined) | -137.4 | – |
| Fc1cnc(N2CCCC3(CCN(Cc4nccs4)C3)C2)nc1 (centres undefined) | 21.75 | – |
| CC(O)(CN1CCC2(CC1)OCCO2)c1cccc(C(F)(F)F)c1 (centres undefined) | -10.61 | – |
| O=C(Nc1cn[nH]c1)N1CCN(CCSc2ccccc2)CC1 | -6.157 | – |
| OC1(CN2CCCCC2)CCN(Cc2c[nH]c(CC3CCCC3)n2)C1 (centres undefined) | 52.98 | – |
| CN1CCN(c2ccc(NC(=O)c3cccs3)c(C(F)(F)F)c2)CC1 | 73.25 | – |
| O=C(c1cnc(C2CC2)nc1O)N1CCN(Cc2ccccc2F)CC1 | -42.64 | – |
| FC(F)(F)Oc1cccc(CNC[C@H]2Cn3ccnc3CO2)c1 | -105.1 | – |
| Cc1oc(-c2cccc(F)c2F)nc1CN(C)CCO | -89.89 | – |
| CSCCCN1C[C@H](NC(=O)c2cc(C3CC3)on2)[C@@H](C2CC2)C1 | 21.88 | – |
| Cc1n[nH]cc1CNCc1ccnc(OCC(F)(F)F)c1.Cl | -70.94 | – |
| c1cnn(CC2CCN(c3nc(C4CC4)nc4c3CCNCC4)CC2)c1 | 90.7 | – |
| Cc1cc(C(O)CCNS(=O)(=O)c2ccc(Cl)s2)c(C)o1 (centres undefined) | -41.19 | – |
| O=C(N1CCCC1)N1CCN(Cc2cccnc2)c2ncccc2C1.O=C(O)C(F)(F)F.O=C(O)C(F)(F)F | -47.54 | – |
| Cc1nc(C)n(C2CCCN(C(=O)c3cn4cccnc4n3)C2)n1 (centres undefined) | -31.26 | – |
| Cc1ccc2cccc(S(=O)(=O)N(C)CC3CCN(C)CC3)c2n1 | 56.89 | – |
| O=C(COc1cccc2c1CCC2=O)NCc1ccccc1Cl | -71.52 | – |

From ChEMBL document CHEMBL3988442, “University of Dundee, Small-Polar-MMV Screening Library” (2021)
